Measurements as given in publication PMC7862700, “An all-to-all approach to the identification of sequence-specific readers for epigenetic DNA modifications on cytosine”.

Legend:
Assay in all cases: DAPPL (digital affinity profiling via proximity ligation, sequencing); 10 mM Tris-HCl pH 7.5, 50 mM NaCl, 1 mM DTT, 4% glycerol, room temperature, 30 min; GST-TFs on glutathione beads, 16-mer random dsDNA library, 0.1% formaldehyde crosslink after washing; high values mean tight binding
Settings in all cases: protein: recombinant; tags: N-terminal GST; dsDNA, one strand shown
[1] = target: T1, SPIC (Homo sapiens, UniProt Q8N5J4 1-248)
T1 sequence: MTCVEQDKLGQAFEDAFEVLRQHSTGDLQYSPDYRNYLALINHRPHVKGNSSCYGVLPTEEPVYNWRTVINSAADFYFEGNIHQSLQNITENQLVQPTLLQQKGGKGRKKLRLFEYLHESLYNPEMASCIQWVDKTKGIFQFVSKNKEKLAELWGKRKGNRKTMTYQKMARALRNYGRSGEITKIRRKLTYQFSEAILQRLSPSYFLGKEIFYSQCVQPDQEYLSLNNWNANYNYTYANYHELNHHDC
How it was run: (§1)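 GST fusions of human transcription factors were expressed in yeast and captured with glutathione beads. Once given DNA barcodes and pooled alongside a tag-only sample, they were incubated for 30 min at room temperature with 200 nmole of a random double-stranded 16-mer DNA library in Tris/NaCl/DTT/glycerol buffer, then washed, crosslinked (0.1% formaldehyde), proximity-ligated, PCR-amplified and sequenced on an Illumina NextSeq500. The binding signal of each hexamer is its read frequency for a factor divided by its frequency for the tag-only sample.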

[2] = target: T2, ELK1 (Homo sapiens, UniProt P19419 1-428)
T2 sequence: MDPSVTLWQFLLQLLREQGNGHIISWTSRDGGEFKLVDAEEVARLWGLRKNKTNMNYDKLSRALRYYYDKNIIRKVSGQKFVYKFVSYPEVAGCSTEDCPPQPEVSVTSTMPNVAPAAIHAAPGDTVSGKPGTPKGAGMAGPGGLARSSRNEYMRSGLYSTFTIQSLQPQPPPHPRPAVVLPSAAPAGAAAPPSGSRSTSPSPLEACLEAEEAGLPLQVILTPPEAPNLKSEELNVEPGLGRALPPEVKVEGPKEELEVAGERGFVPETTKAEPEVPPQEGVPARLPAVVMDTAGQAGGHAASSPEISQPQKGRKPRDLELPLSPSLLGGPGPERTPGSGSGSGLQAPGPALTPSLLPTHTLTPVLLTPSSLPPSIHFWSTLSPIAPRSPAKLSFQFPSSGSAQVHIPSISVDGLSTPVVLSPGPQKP
How it was run: as §1

[3] = target: T3, GABPA (Homo sapiens, UniProt Q06546 1-454)
T3 sequence: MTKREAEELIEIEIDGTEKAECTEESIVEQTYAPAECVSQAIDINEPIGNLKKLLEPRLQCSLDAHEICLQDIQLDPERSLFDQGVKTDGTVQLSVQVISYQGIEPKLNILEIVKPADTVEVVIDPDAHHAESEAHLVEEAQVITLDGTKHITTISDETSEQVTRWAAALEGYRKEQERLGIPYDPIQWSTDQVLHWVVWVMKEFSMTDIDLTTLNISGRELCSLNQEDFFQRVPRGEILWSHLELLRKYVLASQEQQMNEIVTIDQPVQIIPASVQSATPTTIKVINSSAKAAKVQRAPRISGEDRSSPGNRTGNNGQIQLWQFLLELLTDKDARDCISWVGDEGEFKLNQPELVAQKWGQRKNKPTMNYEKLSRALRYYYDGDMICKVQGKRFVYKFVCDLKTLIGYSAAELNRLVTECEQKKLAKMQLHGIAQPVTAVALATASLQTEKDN
How it was run: as §1

[4] = target: T4, ERG (Homo sapiens, UniProt P11308 1-479)
T4 sequence: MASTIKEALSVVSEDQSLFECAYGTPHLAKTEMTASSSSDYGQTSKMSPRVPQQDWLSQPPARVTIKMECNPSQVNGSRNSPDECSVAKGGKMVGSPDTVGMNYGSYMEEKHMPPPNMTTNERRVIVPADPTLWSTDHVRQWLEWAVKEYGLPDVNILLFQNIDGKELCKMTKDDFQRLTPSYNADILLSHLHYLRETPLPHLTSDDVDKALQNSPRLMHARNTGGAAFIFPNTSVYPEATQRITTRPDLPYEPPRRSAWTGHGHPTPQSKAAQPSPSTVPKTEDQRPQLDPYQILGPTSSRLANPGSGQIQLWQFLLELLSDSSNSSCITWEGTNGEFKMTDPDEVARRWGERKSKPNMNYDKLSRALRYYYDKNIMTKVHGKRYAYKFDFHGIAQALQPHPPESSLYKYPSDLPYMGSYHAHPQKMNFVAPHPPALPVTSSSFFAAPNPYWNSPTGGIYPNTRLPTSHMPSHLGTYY
How it was run: as §1

[5] = target: ELF1 (Homo sapiens, UniProt P32519 1-619)
Chain of ELF1 (P32519 whole entry): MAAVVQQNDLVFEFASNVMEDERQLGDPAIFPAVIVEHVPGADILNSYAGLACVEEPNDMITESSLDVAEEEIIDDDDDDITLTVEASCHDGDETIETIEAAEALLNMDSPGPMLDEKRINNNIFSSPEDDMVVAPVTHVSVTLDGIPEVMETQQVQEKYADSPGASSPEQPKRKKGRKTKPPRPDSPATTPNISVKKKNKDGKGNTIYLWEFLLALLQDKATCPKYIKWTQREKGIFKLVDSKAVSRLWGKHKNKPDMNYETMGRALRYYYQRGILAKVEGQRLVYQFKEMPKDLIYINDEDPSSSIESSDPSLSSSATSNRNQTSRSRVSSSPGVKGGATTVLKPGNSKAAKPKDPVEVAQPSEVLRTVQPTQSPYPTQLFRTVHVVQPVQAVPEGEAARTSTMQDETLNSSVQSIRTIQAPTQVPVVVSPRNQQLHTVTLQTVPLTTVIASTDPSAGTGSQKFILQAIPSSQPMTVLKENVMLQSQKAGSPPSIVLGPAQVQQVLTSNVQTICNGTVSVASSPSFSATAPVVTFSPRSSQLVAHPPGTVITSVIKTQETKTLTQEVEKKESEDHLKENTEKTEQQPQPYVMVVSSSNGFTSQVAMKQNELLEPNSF
How it was run: as §1

[6] = target: SPIB (Homo sapiens, UniProt Q01892 1-262)
Chain of SPIB (Q01892 whole entry): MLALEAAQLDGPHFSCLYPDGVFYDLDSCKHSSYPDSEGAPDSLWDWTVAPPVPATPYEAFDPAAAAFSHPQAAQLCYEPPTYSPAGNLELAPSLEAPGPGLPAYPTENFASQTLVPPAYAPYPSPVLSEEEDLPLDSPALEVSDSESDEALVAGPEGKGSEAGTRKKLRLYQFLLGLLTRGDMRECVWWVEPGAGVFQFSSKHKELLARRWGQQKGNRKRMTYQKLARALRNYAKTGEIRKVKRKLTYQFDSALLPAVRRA
How it was run: as §1

[7] = target: T5, ELK3 (Homo sapiens, UniProt P41970 1-407)
T5 sequence: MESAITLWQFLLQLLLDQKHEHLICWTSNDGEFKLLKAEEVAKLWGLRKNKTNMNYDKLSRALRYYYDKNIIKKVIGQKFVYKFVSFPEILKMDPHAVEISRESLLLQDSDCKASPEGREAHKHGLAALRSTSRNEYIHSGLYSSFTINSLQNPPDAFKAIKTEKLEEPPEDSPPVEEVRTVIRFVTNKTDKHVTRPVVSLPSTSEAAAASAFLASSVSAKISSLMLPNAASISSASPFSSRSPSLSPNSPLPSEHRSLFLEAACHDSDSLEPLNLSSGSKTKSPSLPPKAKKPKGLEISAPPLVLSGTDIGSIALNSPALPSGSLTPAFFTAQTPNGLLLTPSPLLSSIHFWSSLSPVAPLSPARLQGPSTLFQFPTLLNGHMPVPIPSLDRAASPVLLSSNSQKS
How it was run: as §1

[8] = target: ELF4 (Homo sapiens, UniProt Q99607 1-663)
Chain of ELF4 (Q99607 whole entry): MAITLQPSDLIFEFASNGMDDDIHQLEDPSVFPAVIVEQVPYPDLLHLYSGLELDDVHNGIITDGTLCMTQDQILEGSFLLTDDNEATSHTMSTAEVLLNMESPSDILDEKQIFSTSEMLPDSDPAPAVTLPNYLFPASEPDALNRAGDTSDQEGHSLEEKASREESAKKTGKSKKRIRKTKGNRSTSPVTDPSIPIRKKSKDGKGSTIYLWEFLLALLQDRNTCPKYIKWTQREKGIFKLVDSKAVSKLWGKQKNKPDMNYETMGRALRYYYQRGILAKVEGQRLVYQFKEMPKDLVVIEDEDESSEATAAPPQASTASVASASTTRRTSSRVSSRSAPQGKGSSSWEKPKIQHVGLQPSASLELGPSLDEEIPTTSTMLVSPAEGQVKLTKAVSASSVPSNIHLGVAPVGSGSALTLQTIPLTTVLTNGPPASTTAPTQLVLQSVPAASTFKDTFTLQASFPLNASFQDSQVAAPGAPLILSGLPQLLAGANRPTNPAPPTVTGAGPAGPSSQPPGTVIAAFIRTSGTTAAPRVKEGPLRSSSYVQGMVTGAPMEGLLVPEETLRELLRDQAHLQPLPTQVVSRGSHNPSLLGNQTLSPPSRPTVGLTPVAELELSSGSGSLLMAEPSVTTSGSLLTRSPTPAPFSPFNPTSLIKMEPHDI
How it was run: as §1

[9] = target: T6, ELK4 (Homo sapiens, UniProt P28324-2 1-405)
T6 sequence: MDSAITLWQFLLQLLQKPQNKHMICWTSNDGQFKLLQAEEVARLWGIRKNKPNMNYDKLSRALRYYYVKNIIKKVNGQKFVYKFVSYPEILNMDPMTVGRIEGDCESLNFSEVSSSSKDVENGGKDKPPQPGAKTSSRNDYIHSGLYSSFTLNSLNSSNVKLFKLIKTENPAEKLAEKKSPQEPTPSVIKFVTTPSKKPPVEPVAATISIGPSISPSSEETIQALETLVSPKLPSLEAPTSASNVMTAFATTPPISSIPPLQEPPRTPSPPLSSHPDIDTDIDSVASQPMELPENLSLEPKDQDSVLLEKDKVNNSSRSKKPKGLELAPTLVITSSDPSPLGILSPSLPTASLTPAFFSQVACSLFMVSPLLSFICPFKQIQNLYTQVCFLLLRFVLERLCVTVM
How it was run: as §1

[10] = target: T7, ELF3 (Homo sapiens, UniProt P78545 1-371)
T7 sequence: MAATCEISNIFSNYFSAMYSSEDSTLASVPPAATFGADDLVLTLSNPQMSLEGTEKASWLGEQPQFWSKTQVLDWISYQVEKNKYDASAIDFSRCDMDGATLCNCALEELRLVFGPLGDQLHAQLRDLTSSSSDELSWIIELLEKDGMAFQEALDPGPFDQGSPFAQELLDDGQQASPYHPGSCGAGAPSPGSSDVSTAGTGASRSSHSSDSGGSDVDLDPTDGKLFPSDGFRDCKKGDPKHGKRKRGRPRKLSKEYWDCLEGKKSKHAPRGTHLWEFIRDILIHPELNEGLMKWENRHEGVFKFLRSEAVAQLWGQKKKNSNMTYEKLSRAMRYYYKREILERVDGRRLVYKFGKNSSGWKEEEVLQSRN
How it was run: as §1

[11] = target: ETV1 (Homo sapiens, UniProt P50549 1-477)
Chain of ETV1 (P50549 whole entry): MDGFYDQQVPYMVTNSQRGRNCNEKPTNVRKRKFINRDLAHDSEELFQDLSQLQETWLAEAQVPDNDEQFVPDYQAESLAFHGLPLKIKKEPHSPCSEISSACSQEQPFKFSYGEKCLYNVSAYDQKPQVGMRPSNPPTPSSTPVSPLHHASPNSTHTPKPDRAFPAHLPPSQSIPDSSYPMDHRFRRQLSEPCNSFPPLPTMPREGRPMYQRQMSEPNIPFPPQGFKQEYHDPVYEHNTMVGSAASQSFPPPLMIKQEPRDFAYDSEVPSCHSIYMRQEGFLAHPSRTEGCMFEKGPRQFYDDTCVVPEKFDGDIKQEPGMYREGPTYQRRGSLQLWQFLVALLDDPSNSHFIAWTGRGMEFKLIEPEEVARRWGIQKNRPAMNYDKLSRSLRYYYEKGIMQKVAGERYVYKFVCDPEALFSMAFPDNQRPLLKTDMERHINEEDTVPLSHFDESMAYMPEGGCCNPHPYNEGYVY
How it was run: as §1

[12] = target: T8, ERF (Homo sapiens, UniProt P50548 1-548)
T8 sequence: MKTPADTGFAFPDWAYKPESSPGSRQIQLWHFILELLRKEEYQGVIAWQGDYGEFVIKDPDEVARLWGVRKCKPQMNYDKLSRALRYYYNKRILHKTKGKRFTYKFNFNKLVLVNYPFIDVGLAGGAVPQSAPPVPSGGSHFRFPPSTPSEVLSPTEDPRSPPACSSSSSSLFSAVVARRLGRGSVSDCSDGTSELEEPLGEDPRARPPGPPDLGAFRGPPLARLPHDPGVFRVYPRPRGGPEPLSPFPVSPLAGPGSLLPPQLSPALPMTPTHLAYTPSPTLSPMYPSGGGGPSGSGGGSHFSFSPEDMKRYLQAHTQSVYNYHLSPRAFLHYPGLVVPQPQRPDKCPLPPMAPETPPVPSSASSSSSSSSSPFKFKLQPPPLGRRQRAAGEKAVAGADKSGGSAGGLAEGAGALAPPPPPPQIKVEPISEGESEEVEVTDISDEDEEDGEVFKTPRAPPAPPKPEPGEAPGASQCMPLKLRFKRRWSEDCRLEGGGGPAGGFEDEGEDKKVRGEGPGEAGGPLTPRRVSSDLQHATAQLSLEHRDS
How it was run: as §1

[13] = target: T9, ETV3L (Homo sapiens, UniProt Q6ZN32 1-361)
T9 sequence: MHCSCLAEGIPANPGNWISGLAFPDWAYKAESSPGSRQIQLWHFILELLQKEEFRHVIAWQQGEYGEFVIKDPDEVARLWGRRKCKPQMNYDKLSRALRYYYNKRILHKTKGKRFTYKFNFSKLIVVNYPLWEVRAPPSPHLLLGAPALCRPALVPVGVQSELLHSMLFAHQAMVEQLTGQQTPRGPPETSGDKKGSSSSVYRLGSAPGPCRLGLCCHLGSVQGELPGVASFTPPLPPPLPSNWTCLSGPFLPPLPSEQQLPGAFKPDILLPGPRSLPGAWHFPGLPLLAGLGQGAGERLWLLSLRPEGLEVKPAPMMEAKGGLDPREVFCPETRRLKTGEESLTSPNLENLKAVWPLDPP
How it was run: as §1

[14] = target: T10, ETS2 (Homo sapiens, UniProt P15036 1-469)
T10 sequence: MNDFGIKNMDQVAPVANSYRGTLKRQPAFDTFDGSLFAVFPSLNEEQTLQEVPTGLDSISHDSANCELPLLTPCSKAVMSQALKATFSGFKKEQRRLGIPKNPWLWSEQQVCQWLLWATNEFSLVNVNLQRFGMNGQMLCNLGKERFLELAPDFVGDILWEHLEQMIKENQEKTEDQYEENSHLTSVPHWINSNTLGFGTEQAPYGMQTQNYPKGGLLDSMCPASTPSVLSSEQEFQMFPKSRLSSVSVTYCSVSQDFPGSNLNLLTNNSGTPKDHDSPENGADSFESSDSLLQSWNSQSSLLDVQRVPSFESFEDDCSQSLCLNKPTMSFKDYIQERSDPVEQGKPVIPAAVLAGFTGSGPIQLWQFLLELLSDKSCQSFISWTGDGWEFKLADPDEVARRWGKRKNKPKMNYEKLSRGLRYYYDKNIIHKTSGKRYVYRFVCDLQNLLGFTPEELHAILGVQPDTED
How it was run: as §1

[15] = target: T11, SPDEF (Homo sapiens, UniProt O95238 1-335)
T11 sequence: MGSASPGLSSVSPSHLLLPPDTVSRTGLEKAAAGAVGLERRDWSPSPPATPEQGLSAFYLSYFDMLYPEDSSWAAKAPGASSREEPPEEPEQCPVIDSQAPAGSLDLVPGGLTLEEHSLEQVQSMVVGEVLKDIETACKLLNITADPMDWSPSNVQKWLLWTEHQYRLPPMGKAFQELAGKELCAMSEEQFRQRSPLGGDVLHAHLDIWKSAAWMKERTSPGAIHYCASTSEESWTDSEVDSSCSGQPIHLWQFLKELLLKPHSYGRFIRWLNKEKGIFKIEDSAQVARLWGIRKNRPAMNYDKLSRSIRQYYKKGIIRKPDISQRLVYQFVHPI
How it was run: as §1

[16] = target: T12, ETV7 (Homo sapiens, UniProt Q9Y603 1-341)
T12 sequence: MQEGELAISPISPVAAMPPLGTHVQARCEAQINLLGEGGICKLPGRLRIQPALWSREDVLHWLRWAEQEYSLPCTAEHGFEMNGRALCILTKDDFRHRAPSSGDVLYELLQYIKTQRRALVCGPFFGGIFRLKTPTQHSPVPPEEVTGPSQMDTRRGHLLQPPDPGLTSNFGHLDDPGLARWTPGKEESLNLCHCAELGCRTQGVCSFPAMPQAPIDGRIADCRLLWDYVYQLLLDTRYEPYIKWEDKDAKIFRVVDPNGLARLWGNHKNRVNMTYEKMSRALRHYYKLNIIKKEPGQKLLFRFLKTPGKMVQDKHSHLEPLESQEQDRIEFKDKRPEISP
How it was run: as §1

[17] = target: T13, ETV3 (Homo sapiens, UniProt P41162-2 1-143)
T13 sequence: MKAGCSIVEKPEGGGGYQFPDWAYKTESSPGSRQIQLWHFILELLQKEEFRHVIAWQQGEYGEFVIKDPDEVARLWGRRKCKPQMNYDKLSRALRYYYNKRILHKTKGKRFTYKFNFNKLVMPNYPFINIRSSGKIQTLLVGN
How it was run: as §1

[18] = target: ETV6 (Homo sapiens, UniProt P41212 1-452)
Chain of ETV6 (P41212 whole entry): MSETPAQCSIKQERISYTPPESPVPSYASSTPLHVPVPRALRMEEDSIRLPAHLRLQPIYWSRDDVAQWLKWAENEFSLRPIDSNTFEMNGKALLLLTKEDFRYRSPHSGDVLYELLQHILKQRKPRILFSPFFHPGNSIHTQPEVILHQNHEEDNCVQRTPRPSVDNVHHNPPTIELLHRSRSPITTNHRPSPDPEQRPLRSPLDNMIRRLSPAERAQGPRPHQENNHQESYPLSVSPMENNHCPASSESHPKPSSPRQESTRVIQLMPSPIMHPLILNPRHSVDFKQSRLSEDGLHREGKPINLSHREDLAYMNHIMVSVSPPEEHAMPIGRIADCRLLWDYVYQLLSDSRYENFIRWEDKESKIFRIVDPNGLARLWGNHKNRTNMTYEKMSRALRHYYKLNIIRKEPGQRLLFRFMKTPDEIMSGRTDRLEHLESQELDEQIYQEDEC
How it was run: as §1

GTAAGC
binding signal [1]: 1.01 fold enrichment (6-mer frequency, TF over GST control)

ATAAGA
binding signal [2]: 1.12 fold enrichment (6-mer frequency, TF over GST control) | binding signal [3]: 1.08 fold enrichment (6-mer frequency, TF over GST control) | binding signal [4]: 1.11 fold enrichment (6-mer frequency, TF over GST control) | binding signal [5]: 1.04 fold enrichment (6-mer frequency, TF over GST control) | binding signal [6]: 1.04 fold enrichment (6-mer frequency, TF over GST control) | binding signal [7]: 1.13 fold enrichment (6-mer frequency, TF over GST control) | binding signal [1]: 1.03 fold enrichment (6-mer frequency, TF over GST control) | binding signal [8]: 1.06 fold enrichment (6-mer frequency, TF over GST control) | binding signal [9]: 1.11 fold enrichment (6-mer frequency, TF over GST control) | binding signal [10]: 1.04 fold enrichment (6-mer frequency, TF over GST control) | binding signal [11]: 1.1 fold enrichment (6-mer frequency, TF over GST control) | binding signal [12]: 1.14 fold enrichment (6-mer frequency, TF over GST control) | binding signal [13]: 1.05 fold enrichment (6-mer frequency, TF over GST control) | binding signal [14]: 1.09 fold enrichment (6-mer frequency, TF over GST control) | binding signal [15]: 1.15 fold enrichment (6-mer frequency, TF over GST control) | binding signal [16]: 1.04 fold enrichment (6-mer frequency, TF over GST control) | binding signal [17]: 1.07 fold enrichment (6-mer frequency, TF over GST control) | binding signal [18]: 1.07 fold enrichment (6-mer frequency, TF over GST control)
